# Bioassay records from PubChem.
# Hits are enriched below; roughly 32% of the tested compounds scored in any of these assays.
# PostGolgi yeast: phenotypic screen on post-Golgi transport, primary screen; post-Golgi transport phenotypic cell assay; inhibition, % at 10 µM; actives 0.9% (n = 98,000);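 further: yeast cells grown in 1536-well plates; yeast grown about 18 h at 30C before absorbance read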
# CYP2C19 inh: blockers of cytochrome P450 2C19 activity – biochemical, luminescence, ADME assay, primary screen | CYP2C19 Supersomes, luciferin-H EGE luminescence, 30 min | inhibition, % at 5 µM | actives 21% (n = 96,000) | P33261;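 active means CYP2C19 inhibition above a set limit at 5 µM in the primary screen, cut at about 50% in these data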;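 further: plate controls were negative control wells for no effect and 2.5 mM tranylcypromine positive control for full effect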
# PostGolgi ctrl: growth inhibition of yeast control strain, primary screen, counter-screen for post-Golgi transport modulator project. inhibition, % at 10 µM. AID 738, 2007. actives 5% (n = 98,000). efflux-deficient yeast background strain, growth absorbance A615, 16 h
# CYP2C9 inhib: blockers of cytochrome P450 2C9 activity – biochemical, luminescence, ADME assay, primary screen; AID 777, 2007; P11712; CYP2C9 Supersomes, luciferin-H conversion; actives 20% (n = 96,000); inhibition, % at 5 µM;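 active means blocking of liver enzyme CYP2C9 beyond about 50% at 5 µM, limit read from the data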
# Target sequence (P11712 whole entry, looked up): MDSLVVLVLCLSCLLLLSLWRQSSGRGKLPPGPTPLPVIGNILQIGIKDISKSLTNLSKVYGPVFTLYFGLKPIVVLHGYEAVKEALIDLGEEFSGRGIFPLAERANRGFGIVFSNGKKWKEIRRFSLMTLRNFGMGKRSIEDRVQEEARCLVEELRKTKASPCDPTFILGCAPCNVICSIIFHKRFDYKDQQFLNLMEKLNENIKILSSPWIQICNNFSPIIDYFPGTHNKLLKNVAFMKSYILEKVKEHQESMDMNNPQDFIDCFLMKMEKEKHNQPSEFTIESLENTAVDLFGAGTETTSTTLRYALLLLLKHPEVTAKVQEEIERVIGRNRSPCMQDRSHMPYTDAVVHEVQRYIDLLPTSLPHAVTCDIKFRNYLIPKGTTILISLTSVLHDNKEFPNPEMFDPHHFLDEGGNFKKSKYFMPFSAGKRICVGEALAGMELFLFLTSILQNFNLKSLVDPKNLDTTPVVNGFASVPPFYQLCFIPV
# CYP2C9 act: human CYP2C9 activators, primary screen, biochemical, luminescence; Cytochrome P450 2C9 (Homo sapiens), P11712; recombinant CYP2C9, luciferin-H conversion; hits give high values; factor 1 = untreated enzyme, 0 = blocked; activation factor at 5 µM; actives 1.4% (n = 96,000); AID 1024, 2008;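 active means activation factor of 2 or more for CYP2C9 at a 5 µM dose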;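 further: 0 = sulfaphenazole-blocked wells and 1 = vehicle-only wells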
# CYP2C19 act: human CYP2C19 activators, primary screen, biochemical, luminescence. Cytochrome P450 2C19 (Homo sapiens), P33261. activation factor at 5 µM. 96,000 tested, under 10 active. recombinant CYP2C19, luciferin-H EGE luminescence; hits give high values; 0 = fully inhibited enzyme, 1 = untreated enzyme;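 active means activation factor of at least 2 at 5 µM in the primary screen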;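 further: 0 = wells with 2.5 mM tranylcypromine and 1 = vehicle-only wells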
# Numbers without * were called inactive; · = not tested or not shown. Unless noted, no stated cut-off is given here; in the data, active means inhibition above about 30%; inactive means the rest.
SMILES,PostGolgi yeast,CYP2C19 inh,PostGolgi ctrl,CYP2C9 inhib,CYP2C9 act,CYP2C19 act
CCOn1c(=O)c(-c2ccc(OC)cc2)[n+]([O-])c2ccccc21,0,8,7,19,0.8,0.9
CCOC(=O)CCS(=O)(=O)c1nc(-c2ccccc2)cc(C(F)(F)F)n1,-6,42,73*,28,0.7,0.6
O=C(Cc1ccc(Nc2nc3ccc(Br)cc3[nH]2)cc1)NCCc1cccs1,-1,67*,-2,94*,0.1,0.3
Cc1cc(C(F)(F)F)nc(SCC(=O)NC2CC3CCC2C3)n1 (stereo unspecified),-3,83*,6,-111,2.1*,0.2
O=C(NC1CCCC1)C(c1cccs1)N(C(=O)c1ccco1)c1ccc2c(c1)OCCO2 (stereo unspecified),12,80*,15,78*,0.2,0.2
COc1cc2c(cc1OC)CN(Cc1cc(=O)n3cc(C)ccc3n1)CC2,·,5,·,28,0.7,1
Cc1nc2ccc(NC(=O)N3CCN(c4ccccn4)CC3)cc2s1,8,22,6,80*,0.2,0.8
CCOC(=O)c1oc2cccc(O)c2c1CN1CCOCC1,20,60*,-4,37,0.6,0.4
CN(C(=O)CSc1nc(N)nn1-c1ccccc1)c1ccccc1,1,84*,-8,33,0.7,0.2
COc1cc(/C=C2/N=C(C3CCCCC3)OC2=O)cc(OC)c1OC,1,5,3,62*,0.4,1
CC(=O)N1CCC(N(C(=O)Nc2c(F)cccc2F)C(C)C)CC1,-14,-16,4,-14,1.1,1.2
CCCc1cc(=O)[nH]c(SCC(=O)N(Cc2ccccc2)C(C)C)n1,-5,68*,7,85*,0.2,0.3
COC(=O)c1ccc(CSc2nc3c(cnn3-c3ccccc3)c(=O)[nH]2)o1,-4,·,1,·,·,·
COc1ccc(-n2c(SCC(=O)Nc3ccc4c(c3)OCO4)nc3ccccc3c2=O)cc1,-3,92*,54*,91*,0.1,0.1
Cc1oc(-c2cccc(Cl)c2)nc1CN1CCCC(C(=O)NC(C)c2ccc3c(c2)OCCO3)C1 (stereo unspecified),-3,87*,17,81*,0.2,0.1
Cc1ccc(C)c(C(=O)c2c(C)nc3sccn23)c1,-3,95*,-4,50,0.5,0.1
COc1ccc(C(=O)NC(Nc2ccccc2)C(Cl)(Cl)Cl)cc1 (stereo unspecified),4,36,19,85*,0.2,0.6
Cc1ccc(S(=O)(=O)Cc2ccc(C(=O)N3CCN(Cc4ccccc4)CC3)o2)cc1,6,41,-11,92*,0.1,0.6
O=C(Cc1cn2ccsc2n1)NCCc1ccc(F)cc1,7,72*,7,4,1,0.3
CCn1c(C(O)c2ccccc2)nc2ccccc21 (stereo unspecified),1,91*,4,16,0.8,0.1
Cc1ccc(C(=O)Nc2c(C(=O)N3CCOCC3)cnn2-c2ccccc2)cc1,-12,-17,15,-16,1.2,1.2
O=C(CCl)NCc1c(Cl)cccc1-n1cccc1,6,16,-3,-1,1,0.8
CCOCCCn1c(=NC(=O)c2ccc(OC)c(OC)c2)c(C#N)cc2c(=O)n3cccc(C)c3nc21,-2,4,7,36,0.6,1
CCOC(=O)c1ccccc1NC(=O)CN1C(=O)c2ccccc2S1(=O)=O,3,-2,10,21,0.8,1
CCc1c(C(=O)Nc2ccc(OC)cc2)[nH]c(C)c1C(C)=O,-1,27,-2,14,0.9,0.7
SMILES,PostGolgi yeast,CYP2C19 inh,PostGolgi ctrl,CYP2C9 inhib,CYP2C9 act,CYP2C19 act
CC(C)C(=O)Nc1cccc(C(=O)Nc2nnc(C(C)(C)C)s2)c1,6,-5,6,19,0.8,1.1
COc1ccc(/C=N/n2cncn2)cc1COc1ccc(NC(C)=O)cc1,-1,61*,4,69*,0.3,0.4
Cc1nc2ccccc2c(=O)n1/N=C/c1ccccc1,2,41,6,18,0.8,0.6
O=C(CCNS(=O)(=O)c1cccc2nsnc12)N1CCN(c2ccccn2)CC1,-5,66*,-3,23,0.8,0.3
COC(=O)c1nc(NC(=O)C(C)C)n[nH]1,8,10,0,-2,1,0.9
O=C(Nc1cccc(C(=O)N2CCOCC2)c1)c1cncc(Br)c1,-1,-12,1,-17,1.2,1.1
COc1ccccc1N1CCN(C(=O)c2cnn3cccnc23)CC1,2,9,-2,-7,1.1,0.9
COc1ccc(OCc2cccc(C(=O)O)c2)cc1,-6,98*,1,97*,0,0
Nc1nc(SCc2ccccc2)ns1,-6,6,19,-13,1.1,0.9
Cc1cc(=O)[nH]c(SCC(=O)c2ccccc2)c1C#N,-2,46,1,85*,0.1,0.5
CC1(c2ccc3c(c2)OCO3)NC(=O)N(CC(=O)Nc2ccc(N3CCOCC3)cc2)C1=O (stereo unspecified),-10,20,7,59*,0.4,0.8
CCOC(=O)/C(C#N)=C1/SC(CC)C(=O)N1c1ccc(C)cc1 (stereo unspecified),-9,91*,-1,55*,0.4,0.1
CC1=C(C)/C(=N\OS(=O)(=O)c2ccccc2)C=CC1=O,-5,14,27,-6,1.1,0.9
COc1cccc(/C=N/n2cnnc2)c1OCc1ccccc1,-4,41,7,44,0.6,0.6
COC(=O)C1=C(CSCc2ccco2)NC(=O)NC1c1cc(C)ccc1C (stereo unspecified),-3,91*,19,80*,0.2,0.1
COc1ccc2c(Cl)c(-c3nnc(SCC(=O)c4ccccc4)n3C)sc2c1,2,10,15,11,0.9,0.9
O=C(NCc1ccccc1F)C1CCCN1C(=O)NCc1ccccc1 (stereo unspecified),7,20,0,2,1,0.8
COc1ccc(S(=O)(=O)N2CCN(C(=O)c3c(C)nn(-c4ccccc4)c3Cl)CC2)cc1,14,88*,0,90*,0.1,0.1
CC1CCc2nn(CC(=O)NCCN3CCCCC3C)cc2C1 (stereo unspecified),1,10,4,-1,1,0.9
O=C(Nc1cccc2c1CCCC2)c1ccc(Br)o1,5,16,12,-6,1.1,0.8
COc1ccc(CNc2nc3nc(C)cc(C)n3n2)cc1OC,1,-2,4,6,0.9,1
